Test results from PubChem BioAssay AID1850 (Southern Research Specialized Biocontainment Screening …, 2009).
Out of some 310,000 compounds screened, about 1,000 (0.32%) were called active. The rule behind the calls is not given here. Only a sample is shown. Entries with a potency or affinity are not part of this list.

Assay: Inhibition of PhoP regulon, Salmonella typhi GFP reporter cells, confirmation, 4 h (AID 1850);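 note: 0% = induced wells with vehicle and 100% = uninduced wells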
Details: Salmonella Typhi PhoP-promoter GFP reporter, fluorescence, at 50 µM, active compounds read high

| Compound | inhibition |
| --- | --- |
| O=C(Nc1cccc(-n2cccn2)c1)C1CCCN(Cc2cccc(F)c2F)C1 (stereo not drawn) | -4.31% (inactive) |
| N/C(=N\OC(=O)c1ccc(Br)cc1)c1ccncc1 | 5.21% (inactive) |
| COc1ccc(OC)c(S(=O)(=O)N2CCC(C(=O)NCc3ccc4c(c3)OCO4)CC2)c1 | -8.79% (inactive) |
| Cc1ccc2cc(CCNC(=O)c3cccs3)c(=O)[nH]c2c1C | 3.08% (inactive) |
| CCOc1ccc(S(=O)(=O)N2CCN(C(=O)c3ccc(-n4cncn4)c([N+](=O)[O-])c3)CC2)cc1 | -1.56% (inactive) |
| COc1ccc(N2CCN(C(c3cccs3)C(C)NS(C)(=O)=O)CC2)cc1 (stereo not drawn) | -6.29% (inactive) |
| COc1ccc(Cc2c(C)nc(N)nc2Cl)cc1 | -7.38% (inactive) |
| Cc1nc(N)nc(Cl)c1Cc1ccc(Cl)cc1 | -7.07% (inactive) |
| CCCCN(C)CCNC(=O)c1cc2cc3ccc(OC)cc3nc2o1 | 7.2% (inactive) |
| CCN(CC(=O)Nc1ccccc1C(F)(F)F)C(=O)CN1C(=O)NC2(CCCCC2)C1=O | -5.21% (inactive) |
| Nc1nc(SCC(=O)Nc2ccccc2Sc2ccccc2)n[nH]1 | -1.42% (inactive) |
| COc1ccccc1NC(=O)CCn1cccc1 | -6.32% (inactive) |
| C/C(=N\Nc1ccc2nncn2n1)c1cccs1 | 4.31% (inactive) |
| C/C(=N\Nc1ccc2nncn2n1)c1ccco1 | 2.03% (inactive) |
| O=C(Nc1csc(Cc2c(Cl)cccc2Cl)n1)NN1CCOCC1 | -0.65% (inactive) |
| CN1CCN(CCCNC(=O)Nc2ccc([N+](=O)[O-])cc2)CC1 | 1.78% (inactive) |
| O=C(NCCCN1CCCC1)Nc1ccc(F)cc1 | 2.17% (inactive) |
| COCC(=O)NNC(=O)Cc1ccc(Cl)cc1 | -2.72% (inactive) |
| CC(C)Oc1ccc(Cc2cnc(=S)[nH]c2N)cc1 | 7.33% (inactive) |
| CC(C)COc1ccc(Cc2cnc(N)nc2N)cc1 | 15.8% (inactive) |
| CCSc1ccccc1C(=O)N=C1NC(=O)CC2C(=O)NCCN12 (stereo not drawn) | 1.96% (inactive) |
| O=C(COc1ccc(C(=S)N2CCOCC2)cc1)Nc1ccccc1C(F)(F)F | -0.77% (inactive) |
| O=C(NCCCNC(=O)c1ccc(-c2cc(Cl)ccc2Cl)o1)c1cnccn1 | 9.68% (inactive) |
| COc1cccc(C(=O)NC2=NCCS2)c1OC | 2.77% (inactive) |
| CCOC(=O)Nc1c2ccccc2nc2ccccc12 | -6.02% (inactive) |
| O=C(O)c1ccc(Nc2c3ccccc3nc3ccccc23)cc1 | 4.42% (inactive) |
| CC(=O)C1=C(C)NC(=O)NC1c1ccccc1OCC(=O)NCCc1ccccc1 (stereo not drawn) | 2.94% (inactive) |
| Cc1nc2ccc(Br)cn2c1C(=O)N/N=C\c1ccccc1[N+](=O)[O-] | -1.1% (inactive) |
